Shown are actives, neighbours in structure and some others; about 28% of the full set was active somewhere.
CD11b adhes inh – inhibitors of human CD11b/CD18 binding to fibrinogen; P05107+P11215; K562 CD11b/CD18 adhesion to fibrinogen, ATPlite luminescence; Mn2+ added to activate the integrin; inhibition, % at 10 µM; 93,000 tested, 0.54% active;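 active = primary inhibition of 50% or more at 10 µM, then 40% or more on retest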
Target sequence (P05107 whole entry, looked up, other chains not shown): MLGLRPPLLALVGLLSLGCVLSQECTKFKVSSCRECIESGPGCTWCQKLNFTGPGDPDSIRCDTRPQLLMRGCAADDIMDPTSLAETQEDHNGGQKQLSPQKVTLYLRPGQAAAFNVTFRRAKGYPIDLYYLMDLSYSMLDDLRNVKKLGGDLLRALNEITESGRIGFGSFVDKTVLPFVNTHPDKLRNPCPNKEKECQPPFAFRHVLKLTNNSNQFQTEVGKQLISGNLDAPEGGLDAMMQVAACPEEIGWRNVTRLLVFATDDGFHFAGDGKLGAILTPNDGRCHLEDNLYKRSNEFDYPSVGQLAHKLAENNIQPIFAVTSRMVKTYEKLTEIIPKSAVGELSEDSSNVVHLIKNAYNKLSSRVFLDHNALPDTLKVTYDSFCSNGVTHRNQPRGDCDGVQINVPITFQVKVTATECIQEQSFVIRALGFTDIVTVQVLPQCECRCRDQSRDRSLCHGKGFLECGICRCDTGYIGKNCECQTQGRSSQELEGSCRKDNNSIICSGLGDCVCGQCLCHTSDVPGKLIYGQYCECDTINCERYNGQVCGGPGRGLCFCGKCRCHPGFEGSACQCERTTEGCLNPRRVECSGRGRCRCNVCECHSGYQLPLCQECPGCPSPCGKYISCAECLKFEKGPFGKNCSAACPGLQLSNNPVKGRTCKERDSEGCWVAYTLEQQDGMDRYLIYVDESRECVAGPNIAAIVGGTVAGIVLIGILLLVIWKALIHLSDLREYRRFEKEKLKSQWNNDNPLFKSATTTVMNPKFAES
CD11b adhes enh – CD11b/CD18-fibrinogen binding enhancement; P05107+P11215; K562 CD11b/CD18 adhesion to fibrinogen, ATPlite luminescence; activation, % at 10 µM; 93,000 tested, 0.07% active;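 active = 10 µM primary screen giving 50% or more activity, confirmed by 40% or more on retest at that dose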
CYP2C9 activ – increases human cytochrome P450 2C9 activity; AID 1024; recombinant CYP2C9, luciferin-H conversion, luminescence; active compounds read high; factor 1 = untreated enzyme, 0 = blocked; activation factor at 5 µM; 96,000 tested, 1.4% active; P11712;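 active = activation factor of 2 or more for CYP2C9 at a 5 µM dose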
CYP2C9 inh – human CYP2C9 inhibition; P11712; CYP2C9 Supersomes, luciferin-H conversion, luminescence; inhibition, % at 5 µM; 96,000 tested, 20% active; AID 777;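 active = blocking of liver enzyme CYP2C9 beyond about 50% at 5 µM, limit read from the data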
CYP2C19 act – cytochrome P450 2C19 (human) activation; 96,000 tested, under 10 active; recombinant CYP2C19, luciferin-H EGE luminescence; active compounds read high; 0 = fully inhibited enzyme, 1 = untreated enzyme; activation factor at 5 µM; P33261;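 active = activation factor of at least 2 at 5 µM in the primary screen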
CYP2C19 inhib – blocks human cytochrome P450 2C19 | inhibition, % at 5 µM | 96,000 tested, 21% active | CYP2C19 Supersomes, luciferin-H EGE luminescence, 30 min | AID 778 | P33261;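 active = CYP2C19 inhibition above a set limit at 5 µM in the primary screen, cut at about 50% in these data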
Of the large screens only hits and unclear results are named; the others gave an inactive call.

CC1(C)CC(=O)C(C=NCCN2CCN(C(=O)Cc3ccc(Cl)cc3)CC2)=C(O)C1	CYP2C9 inh 63.2, CYP2C19 inhib 90.3
COC(=O)c1ccc(N2C(=O)CC(N3CCC(n4c(=O)[nH]c5ccccc54)CC3)C2=O)cc1 (centres undefined)	CYP2C19 inhib 59.8
CC(Cc1ccccc1Sc1ccccc1O)N(C)C (centres undefined)	CYP2C19 inhib 61.0
O=C(COc1ccc(Cl)cc1)N1CCN(C/C=C/c2ccccc2)CC1	none
CCOC(=O)c1c(C)n(Cc2ccccc2)c2ccc(OCC(O)CN3C(=O)CNC3=O)cc12 (centres undefined)	CYP2C9 inh 87.4, CYP2C19 inhib 68.5
CCC(C)NC(=O)c1c(N)n(CC2CCCO2)c2nc3ccccc3nc12 (centres undefined)	none
CCOC(=O)c1c(C)n(COCCO)c2ccc(O)cc12	none
O=C(COc1ccc(S(=O)(=O)N2CCCCC2)cc1)N1CCN(Cc2ccccc2)CC1	none
CCCNS(=O)(=O)c1ccc(OCC(=O)N2CCN(Cc3ccccc3)CC2)cc1	CYP2C9 inh 51.8
Cc1ccccc1CS(=O)(=O)Cc1ccc(C(=O)N2CCC3(CC2)OCCO3)o1	none (no result: CD11b adhes inh, CD11b adhes enh)
CN1CCN(c2nc3ccccc3c(=O)n2-c2ccccc2)CC1	none
CCOc1cc(C(=O)N2CCC3(CC2)OCCO3)cc(OCC)c1OCC	none
Cc1cc(C)nc(/N=C(\N)c2c(O)[nH]c(=O)[nH]c2=O)n1	none
CC(=O)c1c(C)n(CCCOC(C)C)c2ccc(O)cc12	CYP2C9 inh 55.2, CYP2C19 inhib 62.0
O=C(Nc1cccc2ccccc12)c1nn(C23CC4CC(CC(C4)C2)C3)cc1Br	none (no result: CD11b adhes inh, CD11b adhes enh)
Cc1cccc(OCC(=O)N2CCN(Cc3ccncc3)CC2)c1	CYP2C9 inh 88.5, CYP2C19 inhib 91.9
COc1ccc(CN2CCCCC2c2cccnc2)cc1C (centres undefined)	CYP2C19 inhib 80.0
O=C(COc1ccccc1)N1CCN(C2CCCC2)CC1	CYP2C19 inhib 64.3
CC(C)C/C(=N/O)c1c[nH]c2ccccc12	CYP2C9 inh 58.9, CYP2C19 inhib 77.3
Cc1ccc(-n2c(O)c(C=Nc3ccc(S(=O)(=O)N(C)C)cc3)c(=O)[nH]c2=O)cc1	none
Cn1c(=O)cc(OCCCC(=O)N2CCC3(CC2)OCCO3)c2ccccc21	none
CN(Cc1ccccc1)Cc1ccccc1OC(=O)N(C)C	CYP2C19 inhib 54.1
CN(CCCCC(=O)/C=N/O)Cc1ccccc1 (tested in a mixture with another compound)	none
Cc1ccc(N2C(=O)NC(=O)C3(Cc4ccccc4N4CCN(c5ccccc5)CC43)C2=O)cc1 (centres undefined)	none
CCOC(=O)c1c(C)n(Cc2ccco2)c2ccc(O)cc12	CYP2C19 inhib 55.5
O=c1[nH]c(=O)n(C2CCCCCC2)c(O)c1C=NCCCN1CCOCC1	none
CCOC(=O)c1c(C)n(Cc2ccc3c(c2)OCO3)c2ccc(O)cc12	none
CC(C(N)=O)N1CC(c2ccc(Cl)cc2)CC1=O (centres undefined)	none
CC(C)NS(=O)(=O)c1ccc(OCC(=O)N2CCN(Cc3ccccc3)CC2)c(Cl)c1	CYP2C9 inh 71.4, CYP2C19 inhib 54.0
CC(C)Oc1cc(-n2c(=S)[nH]c3ccccc3c2=O)c(Cl)cc1Cl	CYP2C9 inh 71.5, CYP2C19 inhib 90.2 (no result: CD11b adhes inh, CD11b adhes enh)
Cn1c(O)c(/C=C/C=Nc2ccccc2)c(=O)n(C)c1=S	none (no result: CYP2C9 activ, CYP2C9 inh, CYP2C19 act, CYP2C19 inhib)
CN(C)CP(=O)(O)CN(C)C=O	none
O=C(NCC(c1cccnc1)N1CCN(c2ccccc2F)CC1)Oc1ccccc1 (centres undefined)	CYP2C9 inh 85.1, CYP2C19 inhib 77.5
O=C(COc1ccc(Br)cc1)N1CCN(Cc2ccncc2)CC1	CYP2C9 inh 62.8, CYP2C19 inhib 82.8
CN1CCN(C(=O)COc2ccc(-c3nc4ccccc4s3)cc2)CC1	CD11b adhes inh 93.4
CC(C)CCNC(=O)c1c(N)n(CC2CCCO2)c2nc3ccccc3nc12 (centres undefined)	CYP2C9 inh 95.3, CYP2C19 inhib 61.0
O=C(CCCOc1ccc(Cl)cc1Cl)N1CCC2(CC1)OCCO2	CYP2C19 inhib 74.0
COc1ccccc1CN1CCN(C(=O)COc2cccc(C)c2)CC1	none
CC(=NCCCN1CCOCC1)c1c(O)[nH]c(=O)[nH]c1=O	none
Cn1nc(-c2ccc(OCC(=O)N3CCN(Cc4ccccc4)CC3)cc2)c2ccccc2c1=O	CD11b adhes inh 71.3, CYP2C9 inh 78.8, CYP2C19 inhib 80.2
CN(CCc1ccccc1)Cc1ccccc1[N+](=O)[O-]	CYP2C9 inh 75.7, CYP2C19 inhib 90.9
CC1CCCC(C2(O)C(=O)Nc3ccccc32)C1=O (centres undefined)	none
CCN(CC)C(=O)c1ccc(NC(=O)Cn2nc(C)c3ccccc3c2=O)cc1	CYP2C19 inhib 65.9
CC(C(=O)c1c[nH]c2ccccc12)N1CCSCC1 (centres undefined)	none (no result: CD11b adhes inh, CD11b adhes enh)
COc1ccc(CCNC(=O)c2c(N)n(CCN3CCOCC3)c3nc4ccccc4nc23)cc1	CYP2C9 inh 50.3
COc1cccc(CN2CCCCC2c2cccnc2)c1 (centres undefined)	none
COc1cc(-n2c(=S)[nH]c3ccccc3c2=O)c(Cl)cc1Cl	CYP2C9 inh 57.8, CYP2C19 inhib 90.5 (no result: CD11b adhes inh, CD11b adhes enh)
CCOC(=O)CNC(=O)CSP(=S)(OCC)OCC	CYP2C9 inh 69.6, CYP2C19 inhib 96.4
O=C(COc1ccccc1)N1CCN(C/C=C/c2ccccc2)CC1	CYP2C9 inh 70.4, CYP2C19 inhib 62.7
Nc1c(C(=O)NCCc2ccccc2)c2nc3ccccc3nc2n1CCN1CCOCC1	CYP2C9 inh 97.1, CYP2C19 inhib 67.2
CC(NC1CCCCC1)C(O)C12CC3CC(CC(C3)C1)C2 (centres undefined)	none
CN1C(=O)N(C)C(=O)C2(Cc3ccccc3N3CCOCC32)C1=O (centres undefined)	CYP2C19 inhib 98.1 (no result: CD11b adhes inh, CD11b adhes enh)
COC(=O)c1c(C)n(Cc2ccc3c(c2)OCO3)c2ccc(O)cc12	CYP2C9 inh 78.9, CYP2C19 inhib 81.6
O=c1[nH]c2ccccc2c(=O)n1-c1cccc(Cl)c1	none
N=C1c2ccccc2CN1CC(=O)c1ccccc1	none (no result: CYP2C9 activ, CYP2C9 inh, CYP2C19 act, CYP2C19 inhib)
CCCCn1c(O)c(C=Nc2c(C)n(C)n(-c3ccccc3)c2=O)c(=O)[nH]c1=O	none
CCOc1cc2[nH]c(=S)n(CCCC(=O)N3CCC4(CC3)OCCO4)c(=O)c2cc1OCC	CYP2C9 inh 55.2, CYP2C19 inhib 52.0
COc1ccc(OC)c(CN2CCN(C(=O)COc3cccc(C)c3)CC2)c1	CYP2C19 inhib 61.7
COc1ccc(N2CCN(C(CNC(=O)Oc3ccccc3)c3cccnc3)CC2)cc1 (centres undefined)	none
CCCC(=O)c1c(O)[nH]c(=O)[nH]c1=O	none
CC(C)COc1ccc(C2(C#N)CC[N+](C)(C)CC2)cc1	none (no result: CD11b adhes inh, CD11b adhes enh)

Screening results as filed in PubChem.
